Results as given in PubChem BioAssay AID1814 (Broad Institute, 2009).
Screen size: about 300,000 compounds; about 22,000 (7.3%) were called active. Roughly 2% stayed inconclusive and do not appear here. The sample as a whole holds a higher share of actives than the screen did. Values without a mark were called inactive. Rule as the data show it: active = activity score below about -60%; inconclusive = mostly about -28% to -61%; inactive = positive scores.

Experiment: Activators working through SNCA 5'UTR binding (MLPCN) (AID 1814)
Settings: alpha-synuclein 5'UTR reporter, activators screen; active compounds read low; tested at 7.5 µM

Structure (SMILES)	activity score
O=C(/C=C/c1ccco1)Nc1cccc(-c2nc3ccccc3[nH]2)c1	-143% (active)
Cc1ccc(C2CC(c3cccc(NS(C)(=O)=O)c3)=NN2S(C)(=O)=O)cc1 (stereo not drawn)	-70.6% (active)
O=C(COc1ccc([N+](=O)[O-])cc1)Nc1ccc(N2CCCC2)cc1	-69.6% (active)
O=C(NC1CCCC1)C(=O)c1c[nH]c2ccccc12	-81.6% (active)
CC(C)n1c(=O)[nH]c2cc(C(=O)Nc3ccccc3)ccc21	-119% (active)
Cc1cc2nc(SCCN3CCOCC3)[nH]c2cc1C	-115% (active)
Cc1cc(C(=O)NCCc2ccc(Cl)cc2)c(C)o1	-131% (active)
Fc1ccc(-c2csc(-c3ccc(C4SCCS4)cc3)n2)cc1F	-125% (active)
O=C(CSCc1cccs1)N1CCCC1	-80.2% (active)
Cc1ccc(-c2nn(-c3cccc(F)c3)cc2CNCCc2ccncc2)o1	-74% (active)
Cc1ccccc1Nc1nc(-c2cccnc2)cs1	-179% (active)
CCCn1nnc2sc3c(c2c1=O)CCC(C)C3 (stereo not drawn)	-131% (active)
COC(=O)c1sc(N2CCN(Cc3ccccc3)CC2)nc1N	-67.9% (active)
CCc1cc(C(N)=O)c(NC(=O)c2ccc(OC)cc2)s1	-174% (active)
O=C(Nc1ccc2c(c1)CCC2)c1ccc(Br)s1	-159% (active)
CCN(CC)c1ccc(C(=O)c2cnc(/N=C/N(C)C)s2)cc1	-64.1% (active)
CCCc1ccc(OCCNC(=O)c2ccco2)cc1	-90.6% (active)
COc1ccc2oc(C(=O)NCc3ccco3)c(C)c2c1	-92.6% (active)
COc1ccc(/C=C2\SC(=S)N(CCCC(=O)NC3CCCC3)C2=O)cc1OC	83.7%
S=C(Nc1cccc(Cl)c1)Nc1ccc2cn[nH]c2c1	-89.3% (active)
O=C(CSc1ccccc1)Nc1ccc(NC(=O)c2ccco2)cc1	-68.2% (active)
O=C(Cc1cccs1)NCc1cccc(C(F)(F)F)c1	-110% (active)
Cc1cccn2c(=O)c(C=O)c(Nc3ccc(S(N)(=O)=O)cc3)nc12	-500% (active)

Structure (SMILES)	activity score
COc1ccc(C2CC(c3cccs3)=NN2c2ccccc2)cc1 (stereo not drawn)	-69% (active)
O=C(Nc1cccc(-c2nc3ccccc3[nH]2)c1)c1ccc(C(=O)Nc2cccc(-c3nc4ccccc4[nH]3)c2)cc1	-70.2% (active)
Cc1ccc(C(=O)Nc2nnc(-c3cccs3)s2)cc1C	-218% (active)
COc1cccc(NCCC(=O)c2cccc([N+](=O)[O-])c2)c1	-115% (active)
CC(=O)Nc1ccc(/C=N/NC(=O)c2cccs2)cc1	-159% (active)
CCOC(=O)/C(C#N)=C/c1ccc(N2CCCCC2)cc1	-72.9% (active)
Cc1cc(NC(=O)c2ccc(F)cc2)ccc1NC(=O)c1ccco1	-63.3% (active)
COC(=O)c1ccc(Sc2ccc(F)cc2)c(N)c1	-107% (active)
Cn1ccnc1-c1nnn(-c2ccc(F)cc2)n1	-89.8% (active)
CN1c2ccc(C=O)c3c(C=O)ccc(c23)N(C)C1(C)C	67%
CSc1cccc(NC(=S)N(C(C)C)C(C)c2ccccn2)c1 (stereo not drawn)	-66.1% (active)
Cc1c(C(=O)OC(C)C)sc(NC(=O)c2cccnc2)c1C#N	-80.1% (active)
COc1ccc(NC(=O)CCS(=O)(=O)c2cc3c(cc2Cl)NC(=O)CO3)cc1OC	-91.8% (active)
O=C(COc1ccccc1)Nc1nonc1NC(=O)COc1ccccc1	-62.2% (active)
O=C(Nc1ccc2nccnc2c1)c1ccco1	-105% (active)
c1ccc2c(C[n+]3csc4ccccc43)cccc2c1	-83.3% (active)
O=C(N/N=C/c1cc2c(cc1Br)OCO2)C1COc2ccccc2O1 (stereo not drawn)	-96.1% (active)
CCOc1cc(N2CCOCC2)c(OCC)cc1NC(=O)COc1cccc2cccnc12	88.8%
CCNc1nc(-c2cc3ccccc3o2)cs1	-187% (active)
Clc1ccccc1SCc1nc2ccccc2[nH]1	-90.6% (active)
O=C(Nc1ccc(N2CCOCC2)cc1)c1ccc(-c2ccccc2[N+](=O)[O-])o1	-107% (active)
NC(=O)CSc1nnc(NC(=O)c2ccc3ccccc3c2)s1	-88.3% (active)
COc1cccc(/C=C/c2ccc3ccccc3n2)c1OC(C)=O	83.1%

Structure (SMILES)	activity score
S=C(Nc1ccc2c(c1)OCO2)N1CCCC1	-93.7% (active)
Cc1ccsc1/C=N/Nc1ccc(Cl)nn1	-101% (active)
Cc1ccnc(NC(=O)c2ccoc2C)c1	-147% (active)
O=C(NCCCn1ccnc1)c1cc(-c2ccccc2)on1	-632% (active)
Cc1cccc(NC(=O)c2nc(S(=O)(=O)Cc3ccccc3)ncc2Cl)c1	84.8%
O=c1oc2cc(O)ccc2cc1-c1ccc(F)cc1	-115% (active)
Cc1noc(C)c1CCC(=O)N1CCCC(CO)(Cc2ccccc2)C1 (stereo not drawn)	-110% (active)
CN1C2CCC1/C(=C\c1ccccc1Cl)C(=O)/C2=C\c1ccccc1Cl	-89% (active)
CCOc1ccc(Nc2oc(Cc3ccccc3)nc2C#N)cc1	-109% (active)
Oc1ccc(CNc2ccccc2O)cc1	-62.2% (active)
COc1ccc(Nc2nnc(C)c3ccccc23)cc1	-67.1% (active)
CCOC(=O)c1sc(-c2cccc([N+](=O)[O-])c2)cc1N	-129% (active)
CCc1ccc(-c2cc(C(=O)NCc3ccco3)c3ccccc3n2)s1	-123% (active)
Cc1ccc2c(c1)NCC(C(=O)NC1CCC(C)CC1)O2 (stereo not drawn)	-67.9% (active)
O=C(c1ccc2ccccc2n1)N1CCN(c2ccccc2Cl)CC1	-142% (active)
Cn1cc([N+](=O)[O-])c(C(=O)Nc2ccc3c(c2)OCCO3)n1	-65.9% (active)
Cc1ccc(OCC(=O)Nc2ccc(-c3nnc(-c4ccco4)o3)cc2)cc1	-69.1% (active)
CCOc1ccc(NC(=O)c2ccc(NC(=O)COC(=O)c3ccc(NC(=O)CC#N)cc3)cc2)cc1	-88.1% (active)
O=C(c1cnn2ccccc12)N1CCc2ccccc21	-123% (active)
Cc1ccc(NC(=O)c2cc3ccccc3o2)cc1	-123% (active)
Cc1nc2cc(NC(=O)NCc3ccccc3)ccc2o1	-102% (active)
Cn1c(-c2ccc(C(=O)c3ccccc3)s2)nc2ccccc21	-73.8% (active)
